From PubChem
Rows were chosen to be rich in hits. Some 4.5% of all compounds tested hit in one or more screens of this group.
GAA850 FXN act: frataxin GAA850 promoter activation; HEK293 lucGAA850 FXN promoter luciferase reporter, 24 h; percent of 10 µM SAHA response; activation, % at 6 µM; 360,000 tested, 0.56% active; AID 540364;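 active = activation above the average of all compounds screened plus 3 SD, cutoff fixed separately per campaign, cut at about 7.5% in these data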;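 note: 0% = DMSO wells and 100% = 10 µM SAHA wells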
hcDAF-12 act: activators of H. contortus DAF-12 nuclear receptor. activation, % at 6.8 µM. HEK293 hcDAF-12 lit1-tk-luc reporter, luminescence; 0% DMSO, 100% Δ7-dafachronic acid. 370,000 tested, 1.4% active;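 active = activation above the mean of all tested compounds plus 3 SD, cut at about 5.5% in these data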;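 note: 100% = response to 3 µM Δ7-dafachronic acid high control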
DAX1 inh-1: inhibits human nuclear receptor DAX1 | P51843 | HEK293 Gal4-DAX1 luciferase reporter, luminescence | inhibition, % at 6.75 µM | 340,000 tested, 0.99% active | AID 504766;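 active = inhibition above the mean over all tested compounds plus 3 SD, cut at about 4.2% in these data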;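 note: 0% = DAX1-transfected cells with DMSO and 100% = empty-vector control cells with DMSO; inhibition shows as a rise in luminescence from relieved DAX1 repression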
Target sequence (P51843 207-470 limits assumed): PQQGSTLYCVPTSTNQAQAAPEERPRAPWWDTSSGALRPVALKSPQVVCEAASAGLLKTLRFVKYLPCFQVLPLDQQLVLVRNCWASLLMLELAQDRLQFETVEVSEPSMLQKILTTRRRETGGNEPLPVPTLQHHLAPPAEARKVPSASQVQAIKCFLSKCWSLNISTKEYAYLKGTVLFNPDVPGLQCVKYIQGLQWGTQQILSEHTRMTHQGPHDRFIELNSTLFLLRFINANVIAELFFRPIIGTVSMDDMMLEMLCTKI
DAX1 inh-2: blocks DAX1 repression of SF-1 activated StAR promoter | HEK293T StAR-luciferase reporter, SF-1/DAX-1 repression relief | inhibition, % at 6.8 µM | 370,000 tested, 1.1% active | AID 652010;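 active = inhibition above the mean over all tested compounds plus 3 SD, cut at about 3.6% in these data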;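 note: 0% = DAX-1 cells with DMSO and 100% = cells lacking DAX-1 with DMSO; higher inhibition means more luminescence from relief of DAX-1 repression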
ssDAF-12 act: activators of S. stercoralis DAF-12 nuclear receptor; HEK293 ssDAF-12/GRIP1 lit1-tk-luc reporter, luminescence; % of 3 µM dafachronic acid response; 370,000 tested, 1% active; activation, % at 6.8 µM;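 active = activation above the mean over all tested compounds plus 3 SD, cut at about 0.9% in these data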;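 note: 0% = DMSO-only wells and 100% = 3 µM delta7-dafachronic acid wells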
hgDAF12 agonist: hgDAF-12 agonism, primary luciferase screen; HEK293 GAL4-hgDAF12 UAS-luciferase reporter, agonist luminescence; normalized to butyrate control; activation, % at 6.8 µM; 370,000 tested, 1.8% active;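 active = activation above a cutoff set at the mean of all screened compounds plus 3 SD, cut at about 10% in these data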;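 note: 0% = DMSO wells and 100% = sodium butyrate wells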
The depositor's hits bear a star; · = not tested or not shown.

SMILES | GAA850 FXN act | hcDAF-12 act | DAX1 inh-1 | DAX1 inh-2 | ssDAF-12 act | hgDAF12 agonist
CCc1c(C)nc(N)nc1N1N=C1SCC(=O)OC | 1 | 0 | 1 | 0 | -2 | 1
C[C@H](NC(=O)OCc1ccccc1)C(=O)NC(Cc1ccccc1)P(=O)(Oc1ccccc1)Oc1ccccc1 (some centres undefined) | · | -2 | · | -1 | -1 | 2
CCN1C(=O)/C(=C/c2ccc3c(c2)CCN3CCCCl)C(=O)NC1=S | 0 | 3 | 0 | -1 | 1.7* | 2
CCOC(=O)[C@]12Cc3ccccc3[C@H]1N(C(C)C)C(=O)c1ccccc12 | · | -1 | · | 4.5* | -1 | -2
Cc1ccccc1N1CCN(C2CCCN(C(=O)COc3ccccc3)C2)CC1 (centres undefined) | -3 | -1 | 1 | 0 | -1 | -2
CCOC(=O)[C@]12Cc3ccc(C)cc3[C@H]1N(C1CCCCC1)C(=O)c1ccccc12 | · | -3 | · | -1 | -2 | -2
CCCCC1(CC)COP(=O)(OCC(Cl)(Cl)Cl)OC1 (centres undefined) | 2 | -1 | 3 | 0 | -1 | 2
Nc1ccc(-c2ccccc2)cc1 | 1 | 1 | 0 | 3 | 0 | 7
O=C(CNCc1c(F)cccc1F)N1CCC2(CC1)OCCO2 | · | 3 | · | 3 | 1 | 10
COC(=O)CSC1=NN1c1cc(C)nc(N)n1 | 1 | 0 | 4.7* | 0 | -2 | 1
C=CCn1c(O)c(C(CC)=Nc2cccc(C(F)(F)F)c2)c(=O)[nH]c1=O | 1 | 6.1* | 0 | 0 | 0 | 0
COC(=O)c1c2[n+](cc3cc(OC)c(OC)cc13)CCc1cc(OC)c(OC)cc1-2 | -1 | 0 | 4.5* | 0 | -1 | 1
C=C1C[C@]2(O)[C@@]3(C)CCC(=O)C(C)(C)C3=C(O)C(=O)[C@@]2(C)[C@@H]2C(=O)O[C@@](C)(C(=O)OC)C(=O)[C@@]12C | 6 | 0 | 5.0* | 2 | 0 | 7
COc1cc(C2c3cc4c(cc3CC3COC(=O)C32)OCO4)cc(OC)c1OC (centres undefined) | -5 | -2 | -3 | 4.4* | -1 | -5
CCCCN1C(=O)NC(=O)C2(Cc3c(nc4ccccn4c3=O)N3CCc4ccccc4C32)C1=O (centres undefined) | 0 | 6.0* | -1 | 0 | 0 | 0
O=C1NC(=O)C(Nc2ccc(Cl)c(Cl)c2)C(=O)N1 | 0 | 0 | 1 | 1 | -1 | -3
O=C(CN1C(=O)[C@@H](Cc2ccc(O)cc2)N=C(c2ccccc2)c2ccccc21)NC1CCCCC1 | · | -1 | · | -1 | -1 | -2
COc1cccc(C(c2nnnn2C(C)(C)C)N2CCC3(CC2)C(=O)NCN3c2ccccc2)c1OC (centres undefined) | · | -2 | · | -3 | -1 | -3
Cc1cccc(C(C)c2cnc[nH]2)c1C (centres undefined) | · | 0 | · | 2 | -1 | -1
CCNC(=O)NC(=O)C(C)OC(=O)c1c(C)nn(Cc2ccccc2)c1Cl (centres undefined) | 2 | -1 | 6.3* | 0 | -2 | -1
Cc1ccccc1CCNCc1cc2cccc(C)c2[nH]c1=O | 2 | 3 | 5.6* | 0 | 1.0* | -2
COc1ccccc1N1CCN(Cc2ccc(Br)s2)CC1 | -2 | -1 | 6.5* | -1 | 1 | 1
CC1CN(c2ccc([N+](=O)[O-])c3cccnc23)CC(C)N1 (centres undefined) | 9.6* | 2 | 0 | 0 | -1 | -1
COC(=O)C1=C(c2ccc(S(C)(=O)=O)cc2)C[C@@H]2CC[C@H]1N2C(=O)NCc1ccc(C(F)(F)F)cc1 | -2 | -1 | 0 | -1 | -1 | 1
Cc1cc(=O)n(-c2ccccc2)n1-c1ccccc1 | 2 | 0 | 4.8* | 1 | 0 | -1
O=C(c1ccco1)N1Cc2ccccc2-n2nncc2C1 | 3 | -1 | 1 | 1 | -1 | -1
